# Measurements: PubChem BioAssay
# Active and inactive are the calls of the source.
# How the values were obtained:
# [1] = test system: Plasmodium falciparum Sir2 (PF13_0152, Sir2A); experiment: Plasmodium falciparum Sir2A binding compounds – biochemical, small-molecule microarray, 635 nm fluorescence, primary screen (AID 1098); details: fluorescence 635 nm, higher = more signal;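 further: score merges spot fluorescence intensity with its signal-to-noise ratio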
# [2] = probe aDKK1 binding to arrayed compounds – biochemical, biotinylated probe, 635/667 nm fluorescence, primary screen (AID 1099); details: small-molecule microarray, higher = more signal;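 further: score merges 667nm spot fluorescence with signal to noise across triplicate slides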
# [3] = probe aCHRDL2 binding to arrayed compounds – biochemical, biotinylated probe, 635/667 nm fluorescence, primary screen (AID 1100); details: small-molecule microarray, higher = more signal
# [4] = change in splice reporter luminescence, either direction, cell-based, HEK293, spliceosome inhibition project, primary screen (AID 1101); details: HEK293 splicing luciferase reporter, 24 h, higher = more signal, called active from +8 up or from −8 down;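 further: HEK293 cells carrying a splicing-competent luciferase reporter gene; test concentration not given here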
# [5] = molecular target: Fibroblast growth factor 10 (Homo sapiens) (UniProt O15520); experiment: compounds binding fibroblast growth factor 10 – biochemical, small-molecule microarray, 635 nm fluorescence, primary screen (AID 1102); details: FGF10 binding, fluorescence 635 nm, higher = more signal
# [6] = test system: glycogen synthase kinase-3 (GSK3A per assay name; protocol says GSK3B); experiment: compounds binding glycogen synthase kinase-3 – biochemical, small-molecule microarray, 635 nm fluorescence, GSK3A, primary screen (AID 1103); details: fluorescence 635 nm, higher = more signal; further: the record names both GSK3A and GSK3B
# [7] = molecular target: Epidermal growth factor receptor (Homo sapiens) (UniProt P00533); experiment: compounds binding epidermal growth factor receptor – biochemical, small-molecule microarray, 635 nm fluorescence, primary screen (AID 1104); details: EGFR binding, higher = more signal;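 further: score merges 667 nm emission intensity with spot signal to noise over triplicate slides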
# [8] = molecular target: Follistatin-related protein 3 (Homo sapiens) (UniProt O95633); experiment: compounds binding follistatin-related protein 3 – biochemical, small-molecule microarray, 635 nm fluorescence, primary screen (AID 1105); details: FSTL3 binding, higher = more signal;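 further: score merges emission near 667 nm and signal to noise per printed spot across three slides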
# [9] = molecular target: Dickkopf-related protein 1 (Homo sapiens) (UniProt O94907); experiment: small molecules binding DKK1 protein – biochemical, small-molecule microarray, 635 nm fluorescence scan, primary screen (AID 1106); details: higher = more signal;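 further: score merges emission near 667 nm with signal to noise over three replicate slides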
# [10] = test system: Inhibin beta A chain (activin A); experiment: small molecules binding activin A – biochemical, small-molecule microarray, 635 nm fluorescence scan, primary screen (AID 1107); details: INHBA, higher = more signal;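 further: mouse activin A protein probed at 4.33 µg/mL on printed slides; score merges bound-protein fluorescence near 667 nm with spot signal-to-noise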
# [11] = test system: Human papillomavirus type 1a protein E7 (residues 44-93); experiment: small molecules binding HPV E7 44-93 – biochemical, small-molecule microarray, residues 44-93, 635 nm fluorescence, primary screen (AID 1108); details: fluorescence 635 nm, higher = more signal;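 further: E7 fragment applied at 1 µg/mL in TBST for 1 h at 4 C; score combines spot fluorescence with its signal to noise ratio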
# [12] = hepatitis C replication reporter changes, two-sided – Huh7 cells, luciferase reporter, HCV replication inhibitor project, primary screen (AID 1109); details: Huh7 HCV replicon luciferase reporter, 48 h; higher = more signal;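 further: huh7 hepatoma cells harbouring a luciferase neomycin HCV replicon reporter; luciferase luminescence as measure of HCV replicon replication; test concentration not given here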
# [13] = molecular target: Left-right determination factor 2 (Homo sapiens) (UniProt O00292); experiment: small molecules binding LEFTY2 protein – biochemical, small-molecule microarray, 635 nm fluorescence scan, primary screen (AID 1110); details: higher = more signal
# [14] = molecular target: Calmodulin-1 (Homo sapiens) (UniProt P0DP23); experiment: small molecules binding calmodulin-1 with EGTA – biochemical, small-molecule microarray, Cy5-labelled CALM1, profiling panel (AID 1111); details: Cy5-CALM1 binding fluorescence, higher = more signal;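 further: labelled calmodulin applied in Tris saline Tween buffer holding calcium plus EGTA and DTT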
# [15] = molecular target: Calmodulin-1 (Homo sapiens) (UniProt P0DP23); experiment: small molecules binding Ca-loaded calmodulin-1 – biochemical, small-molecule microarray, Cy5-labelled CALM1, plus calcium, artefact control for SMM control-protein annotation, profiling panel (AID 1112); details: Cy5-CALM1 binding fluorescence, higher = more signal;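 further: score merges spot fluorescence with signal to noise from triplicate slides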
# [16] = probe aWnt5a binding to arrayed compounds – biochemical, biotinylated probe, 635/667 nm fluorescence, primary screen (AID 1113); details: small-molecule microarray, higher = more signal;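 further: score merges 667 nm fluorescence intensity with signal-to-noise per printed feature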
# [17] = probe aShh binding to arrayed compounds – biochemical, biotinylated probe, 635/667 nm fluorescence, primary screen (AID 1114); details: small-molecule microarray, higher = more signal;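 further: probe is biotin-labelled aShh protein from a stem cell growth factor screen; measures binding of labelled protein to compounds printed on the slide; score merges feature fluorescence at 667 nm with signal-to-noise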
# [18] = probe aNog binding to arrayed compounds – biochemical, biotinylated probe, 635/667 nm fluorescence, primary screen (AID 1115); details: small-molecule microarray, higher = more signal;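 further: probe is biotinylated aNog protein used at 0.15 µg/mL for 1 h at 4 C; z-score combines 667 nm fluorescence of each spot with its signal to noise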
# [19] = molecular target: Torsin-1A-interacting protein 1 (Homo sapiens) (UniProt Q5JTV8); experiment: compound microarray binding of lysate hLAP1 – cell lysate, small-molecule microarray, COS7 lysate, 635/667 nm fluorescence, primary screen (AID 1116); details: 635 nm fluorescence, higher = more signal
# [20] = molecular target: Alpha-bungarotoxin (Bungarus multicinctus) (UniProt P60615); experiment: compounds binding labelled alpha-BTX control protein – biochemical, small-molecule microarray, Alexa647 label, 635/667 nm fluorescence, artefact control for SMM control protein annotation, profiling panel (AID 1117); details: alpha-BTX-A647 binding fluorescence, higher = more signal
# Chain of Alpha-bungarotoxin (Bungarus multicinctus) (P60615 whole entry, looked up): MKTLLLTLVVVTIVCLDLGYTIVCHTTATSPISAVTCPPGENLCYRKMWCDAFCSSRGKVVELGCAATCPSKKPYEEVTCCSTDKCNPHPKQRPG
# Chain of Follistatin-related protein 3 (Homo sapiens) (O95633 whole entry, looked up): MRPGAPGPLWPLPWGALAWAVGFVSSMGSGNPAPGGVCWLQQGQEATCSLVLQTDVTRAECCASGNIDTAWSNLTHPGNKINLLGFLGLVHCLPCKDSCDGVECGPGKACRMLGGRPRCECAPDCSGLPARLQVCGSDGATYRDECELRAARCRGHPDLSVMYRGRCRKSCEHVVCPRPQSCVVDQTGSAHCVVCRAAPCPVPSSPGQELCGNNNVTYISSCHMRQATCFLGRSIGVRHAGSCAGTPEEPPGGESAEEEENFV
# Chain of Fibroblast growth factor 10 (Homo sapiens) (O15520 whole entry, looked up): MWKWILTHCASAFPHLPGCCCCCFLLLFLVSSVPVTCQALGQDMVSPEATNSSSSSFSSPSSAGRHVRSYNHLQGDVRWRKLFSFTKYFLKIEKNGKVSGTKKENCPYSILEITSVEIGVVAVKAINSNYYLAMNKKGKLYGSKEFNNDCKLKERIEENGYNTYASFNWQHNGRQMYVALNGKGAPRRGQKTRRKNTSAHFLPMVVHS
# Chain of Dickkopf-related protein 1 (Homo sapiens) (O94907 whole entry, looked up): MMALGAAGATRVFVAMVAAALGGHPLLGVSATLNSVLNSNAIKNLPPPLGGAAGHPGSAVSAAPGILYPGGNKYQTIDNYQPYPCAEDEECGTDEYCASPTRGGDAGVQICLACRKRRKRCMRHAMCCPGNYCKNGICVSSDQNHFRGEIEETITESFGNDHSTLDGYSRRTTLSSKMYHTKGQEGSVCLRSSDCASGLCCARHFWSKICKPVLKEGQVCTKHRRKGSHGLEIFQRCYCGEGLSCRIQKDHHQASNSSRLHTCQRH
# Chain of Epidermal growth factor receptor (Homo sapiens) (P00533 whole entry, looked up): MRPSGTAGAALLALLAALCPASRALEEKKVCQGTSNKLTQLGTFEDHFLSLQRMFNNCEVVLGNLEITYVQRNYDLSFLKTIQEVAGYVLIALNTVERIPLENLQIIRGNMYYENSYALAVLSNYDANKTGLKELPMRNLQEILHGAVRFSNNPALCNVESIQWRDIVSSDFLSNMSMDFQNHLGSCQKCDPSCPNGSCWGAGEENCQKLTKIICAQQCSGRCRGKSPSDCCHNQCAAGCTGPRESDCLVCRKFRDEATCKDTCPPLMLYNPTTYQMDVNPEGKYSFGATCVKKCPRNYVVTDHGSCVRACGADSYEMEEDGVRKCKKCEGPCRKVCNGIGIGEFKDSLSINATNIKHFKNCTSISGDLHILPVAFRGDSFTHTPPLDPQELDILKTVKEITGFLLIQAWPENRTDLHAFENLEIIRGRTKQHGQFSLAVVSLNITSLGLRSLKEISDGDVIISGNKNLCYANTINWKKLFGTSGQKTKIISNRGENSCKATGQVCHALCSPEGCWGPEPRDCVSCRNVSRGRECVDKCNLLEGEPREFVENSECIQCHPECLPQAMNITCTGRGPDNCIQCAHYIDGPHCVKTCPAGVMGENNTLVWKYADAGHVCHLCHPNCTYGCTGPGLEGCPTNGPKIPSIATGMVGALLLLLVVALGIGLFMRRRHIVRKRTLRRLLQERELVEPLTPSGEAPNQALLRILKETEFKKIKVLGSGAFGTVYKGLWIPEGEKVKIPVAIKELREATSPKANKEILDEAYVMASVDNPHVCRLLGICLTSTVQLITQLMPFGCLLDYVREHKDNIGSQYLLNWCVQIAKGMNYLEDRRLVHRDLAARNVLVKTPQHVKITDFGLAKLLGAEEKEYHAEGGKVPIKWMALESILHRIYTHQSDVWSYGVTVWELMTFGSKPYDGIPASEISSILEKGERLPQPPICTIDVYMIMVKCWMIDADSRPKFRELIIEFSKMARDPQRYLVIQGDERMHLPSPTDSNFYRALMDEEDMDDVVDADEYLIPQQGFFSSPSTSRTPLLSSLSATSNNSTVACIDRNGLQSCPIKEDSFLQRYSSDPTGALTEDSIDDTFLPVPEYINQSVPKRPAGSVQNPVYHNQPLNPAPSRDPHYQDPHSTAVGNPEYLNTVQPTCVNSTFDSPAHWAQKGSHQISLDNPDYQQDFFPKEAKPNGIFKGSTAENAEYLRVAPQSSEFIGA
# Chain of Torsin-1A-interacting protein 1 (Homo sapiens) (Q5JTV8 whole entry, looked up): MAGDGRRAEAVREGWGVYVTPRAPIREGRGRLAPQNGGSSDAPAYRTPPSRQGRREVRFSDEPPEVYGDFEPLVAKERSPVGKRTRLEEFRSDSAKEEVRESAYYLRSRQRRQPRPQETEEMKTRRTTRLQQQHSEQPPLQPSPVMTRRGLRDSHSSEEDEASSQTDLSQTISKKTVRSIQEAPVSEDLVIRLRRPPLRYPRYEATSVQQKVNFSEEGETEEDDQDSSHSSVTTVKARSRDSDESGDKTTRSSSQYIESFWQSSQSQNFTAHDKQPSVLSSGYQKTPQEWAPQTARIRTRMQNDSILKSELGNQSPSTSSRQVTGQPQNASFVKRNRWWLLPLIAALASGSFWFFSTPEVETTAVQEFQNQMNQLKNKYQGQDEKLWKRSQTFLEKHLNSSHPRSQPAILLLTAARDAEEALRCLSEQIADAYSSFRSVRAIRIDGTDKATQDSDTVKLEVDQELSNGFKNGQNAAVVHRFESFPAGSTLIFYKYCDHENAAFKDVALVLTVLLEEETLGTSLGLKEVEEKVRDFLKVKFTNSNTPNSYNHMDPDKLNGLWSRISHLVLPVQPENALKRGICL
# Chain of Left-right determination factor 2 (Homo sapiens) (O00292 whole entry, looked up): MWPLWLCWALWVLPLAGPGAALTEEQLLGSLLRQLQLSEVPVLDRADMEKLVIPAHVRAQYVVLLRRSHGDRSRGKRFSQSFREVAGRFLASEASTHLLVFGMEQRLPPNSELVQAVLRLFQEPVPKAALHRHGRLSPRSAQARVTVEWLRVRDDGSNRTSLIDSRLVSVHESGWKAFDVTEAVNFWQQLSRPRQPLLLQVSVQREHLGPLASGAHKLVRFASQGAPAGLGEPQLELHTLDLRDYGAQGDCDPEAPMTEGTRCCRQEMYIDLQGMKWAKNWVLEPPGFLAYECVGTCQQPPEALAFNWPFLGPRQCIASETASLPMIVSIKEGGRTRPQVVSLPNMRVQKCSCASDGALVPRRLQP
Compound,composite z-score [1],composite z-score [2],composite z-score [3],z-score [4],composite z-score [5],composite z-score [6],composite z-score [7],composite z-score [8],composite z-score [9],composite z-score [10],composite z-score [11],z-score [12],composite z-score [13],composite z-score [14],composite z-score [15],composite z-score [16],composite z-score [17],composite z-score [18],composite z-score [19],composite z-score [20]
O=C1C2C=CC(C(O)C3CCCCC3)N(Nc3ccc([N+](=O)[O-])cc3)C2C(=O)N1c1ccccc1 (stereo not given),1.26,-0.236,0.783,-1.04 (inactive),-0.901,1.31,-1.54,-0.677,-1.49,-1.28,1.37,-0.057,-1.4,1.16,0.164,-0.0944,-0.0035,0.283,0.721,1.96
C=CCOC(=O)[C@@H]1[C@H]2C(=O)O[C@H](c3ccccc3)[C@H](c3ccccc3)N2[C@H](c2ccc(OCCOC(=O)[C@@H]3C[C@@H]4C(=O)N[C@@H](Cc5ccccc5)C(=O)N4[C@@H]3c3ccc(O)cc3)cc2)[C@@]12C(=O)Nc1ccc(I)cc12,1.46,-0.191,-0.35,-1.17 (inactive),1.16,1.19,0.711,1.38,1.03,0.518,1.38,-0.726,0.56,0.75,0.299,-0.0981,0.178,-0.0784,-0.289,1.02
CCCC[C@H]1OB(O)C[C@H]2C1=C(COc1ccccc1)C[C@H]1C(=O)N(C)C(=O)[C@H]12,-0.328,0.0763,-0.442,0.377 (inactive),0.429,-0.0785,0.447,0.43,0.439,0.741,-0.121,-0.271,0.283,-0.515,-0.255,0.0438,0.0899,-0.106,0.101,0.0648
CCCC[C@@H]1C[C@H]1[C@@H](NC(=O)c1ccco1)c1ccc(C(=O)OC)cc1,-0.433,0.0294,0.838,0.965 (inactive),0.0373,-1.09,-0.643,-0.76,-0.633,0.807,0.0703,-1.07,-0.423,0.0927,0.555,-0.027,-0.217,-0.261,-0.392,-0.335
C=CCN1C(=O)[C@]2(O[C@H](CCO)[C@@H]([Si](C)(C)c3ccc(OC)cc3)[C@@H]2C)c2cc(N3CCCCC3=O)ccc21,0.914,0.0375,0.0217,-1.69 (inactive),0.849,0.549,0.286,0.918,0.147,0.247,1.44,-4.11,0.0651,0.856,0.352,-0.0977,0.147,0.431,0.957,1.19
